# PubChem BioAssay
# The source made the active and inactive calls.
# Tests used:
# [1] = binders of probe aFSTL3 on microarray, primary screen, stem cell growth factor project, biochemical, small-molecule microarray, fluorescence 635/667 (AID 1064); settings: higher = more signal;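 note: measures binding of the biotinylated anti-FSTL3 antibody to printed compounds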
# [2] = binders from COS7 lysate, DM2A8 probe, primary screen, torsin A project, cell lysate, small-molecule microarray, fluorescence 635/667 (AID 1065); settings: higher = more signal, COS7 lysate expressing mutant human TOR1A
# [3] = binders of probe aFGF2 on microarray, primary screen, stem cell growth factor project, biochemical, small-molecule microarray, fluorescence 635/667 (AID 1067); settings: higher = more signal;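 note: measures binding of biotinylated aFGF2 protein to printed compounds on slides; z-score merges feature fluorescence and signal-to-noise across triplicate slides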
# [4] = binders of probe aFGF10 on microarray, primary screen, stem cell growth factor project, biochemical, small-molecule microarray, fluorescence 635/667 (AID 1071); settings: higher = more signal;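 note: score merges 667 nm spot intensity and signal to noise from triplicate slides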
# [5] = molecular target: Neurogenic locus notch homolog protein 2 (Homo sapiens) (UniProt Q04721); test: Notch2 binders on small-molecule microarrays, primary screen, biochemical, small-molecule microarray, 635 nm fluorescence, stem cell growth factors (AID 1073); settings: Notch2 binding, higher = more signal
# Chain of Neurogenic locus notch homolog protein 2 (Homo sapiens) (Q04721 whole entry, looked up, canonical isoform): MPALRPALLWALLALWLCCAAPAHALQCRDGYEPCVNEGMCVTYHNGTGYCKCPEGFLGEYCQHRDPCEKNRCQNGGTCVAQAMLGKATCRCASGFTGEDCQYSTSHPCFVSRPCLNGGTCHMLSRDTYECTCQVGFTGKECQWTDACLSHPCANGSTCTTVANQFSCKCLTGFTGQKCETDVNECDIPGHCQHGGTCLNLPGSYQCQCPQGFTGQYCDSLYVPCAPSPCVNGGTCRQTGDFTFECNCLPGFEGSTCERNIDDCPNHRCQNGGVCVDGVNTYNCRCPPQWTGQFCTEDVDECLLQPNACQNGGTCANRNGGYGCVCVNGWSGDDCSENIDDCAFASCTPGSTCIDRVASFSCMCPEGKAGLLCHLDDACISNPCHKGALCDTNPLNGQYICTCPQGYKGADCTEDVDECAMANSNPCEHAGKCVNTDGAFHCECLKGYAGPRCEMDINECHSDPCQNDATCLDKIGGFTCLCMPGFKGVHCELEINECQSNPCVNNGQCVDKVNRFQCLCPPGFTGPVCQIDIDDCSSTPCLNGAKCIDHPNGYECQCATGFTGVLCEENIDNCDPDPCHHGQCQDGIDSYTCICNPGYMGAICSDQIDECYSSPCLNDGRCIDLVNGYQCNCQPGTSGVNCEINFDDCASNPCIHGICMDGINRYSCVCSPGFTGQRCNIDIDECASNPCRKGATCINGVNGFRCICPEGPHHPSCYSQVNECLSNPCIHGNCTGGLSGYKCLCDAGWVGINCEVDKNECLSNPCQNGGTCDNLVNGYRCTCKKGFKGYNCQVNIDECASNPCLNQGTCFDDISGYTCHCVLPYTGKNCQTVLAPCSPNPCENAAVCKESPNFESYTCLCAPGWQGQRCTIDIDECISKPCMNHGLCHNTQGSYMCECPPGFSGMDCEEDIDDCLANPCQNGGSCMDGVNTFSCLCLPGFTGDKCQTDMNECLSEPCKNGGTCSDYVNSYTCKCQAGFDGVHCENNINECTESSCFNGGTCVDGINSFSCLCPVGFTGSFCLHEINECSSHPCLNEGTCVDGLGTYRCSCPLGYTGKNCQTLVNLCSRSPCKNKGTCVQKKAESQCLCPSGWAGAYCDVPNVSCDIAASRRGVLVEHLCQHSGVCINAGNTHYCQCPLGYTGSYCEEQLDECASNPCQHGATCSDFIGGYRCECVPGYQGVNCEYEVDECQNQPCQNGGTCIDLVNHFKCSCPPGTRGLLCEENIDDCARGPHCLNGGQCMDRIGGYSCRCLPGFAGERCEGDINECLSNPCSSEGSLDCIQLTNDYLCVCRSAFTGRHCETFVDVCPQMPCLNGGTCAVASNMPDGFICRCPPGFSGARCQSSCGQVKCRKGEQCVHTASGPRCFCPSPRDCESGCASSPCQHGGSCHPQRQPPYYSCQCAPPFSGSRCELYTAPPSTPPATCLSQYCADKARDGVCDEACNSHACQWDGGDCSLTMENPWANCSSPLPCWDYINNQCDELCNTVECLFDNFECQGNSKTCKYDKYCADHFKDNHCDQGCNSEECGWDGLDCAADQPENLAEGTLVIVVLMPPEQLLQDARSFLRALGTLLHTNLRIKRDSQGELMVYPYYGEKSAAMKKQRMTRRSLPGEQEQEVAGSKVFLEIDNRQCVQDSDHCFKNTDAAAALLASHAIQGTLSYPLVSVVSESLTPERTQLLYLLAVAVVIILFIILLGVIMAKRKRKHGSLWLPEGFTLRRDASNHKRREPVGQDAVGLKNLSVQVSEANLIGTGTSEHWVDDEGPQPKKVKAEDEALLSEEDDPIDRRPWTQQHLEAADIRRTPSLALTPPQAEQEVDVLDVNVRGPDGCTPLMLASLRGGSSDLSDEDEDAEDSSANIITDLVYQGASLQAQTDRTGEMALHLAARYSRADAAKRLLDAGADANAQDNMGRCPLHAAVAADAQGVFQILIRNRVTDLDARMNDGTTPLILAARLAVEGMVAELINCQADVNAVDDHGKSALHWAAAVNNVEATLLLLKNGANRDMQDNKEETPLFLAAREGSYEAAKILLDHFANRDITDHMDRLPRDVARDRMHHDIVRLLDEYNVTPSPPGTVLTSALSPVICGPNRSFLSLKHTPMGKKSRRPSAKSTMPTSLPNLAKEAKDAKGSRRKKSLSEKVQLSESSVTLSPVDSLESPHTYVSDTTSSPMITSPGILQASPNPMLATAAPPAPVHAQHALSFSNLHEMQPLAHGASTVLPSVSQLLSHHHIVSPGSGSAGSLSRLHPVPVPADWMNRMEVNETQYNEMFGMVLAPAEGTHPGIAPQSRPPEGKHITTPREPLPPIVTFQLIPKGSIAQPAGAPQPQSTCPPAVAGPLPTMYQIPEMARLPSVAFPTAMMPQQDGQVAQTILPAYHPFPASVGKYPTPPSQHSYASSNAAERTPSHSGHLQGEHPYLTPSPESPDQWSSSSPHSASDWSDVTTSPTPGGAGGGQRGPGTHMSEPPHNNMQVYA
# [6] = molecular target: Pro-neuregulin-1, membrane-bound isoform (Homo sapiens) (UniProt Q02297); test: NRG1 binders on small-molecule microarrays, primary screen, psychiatric disease protein project, biochemical, small-molecule microarray, fluorescence 635/667 (AID 1075); settings: NRG1 binding, 635 nm fluorescence, higher = more signal;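 note: score combines 667 nm spot fluorescence with signal to noise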
# Chain of Pro-neuregulin-1, membrane-bound isoform (Homo sapiens) (Q02297 whole entry, looked up, the tested form may be a part, canonical isoform): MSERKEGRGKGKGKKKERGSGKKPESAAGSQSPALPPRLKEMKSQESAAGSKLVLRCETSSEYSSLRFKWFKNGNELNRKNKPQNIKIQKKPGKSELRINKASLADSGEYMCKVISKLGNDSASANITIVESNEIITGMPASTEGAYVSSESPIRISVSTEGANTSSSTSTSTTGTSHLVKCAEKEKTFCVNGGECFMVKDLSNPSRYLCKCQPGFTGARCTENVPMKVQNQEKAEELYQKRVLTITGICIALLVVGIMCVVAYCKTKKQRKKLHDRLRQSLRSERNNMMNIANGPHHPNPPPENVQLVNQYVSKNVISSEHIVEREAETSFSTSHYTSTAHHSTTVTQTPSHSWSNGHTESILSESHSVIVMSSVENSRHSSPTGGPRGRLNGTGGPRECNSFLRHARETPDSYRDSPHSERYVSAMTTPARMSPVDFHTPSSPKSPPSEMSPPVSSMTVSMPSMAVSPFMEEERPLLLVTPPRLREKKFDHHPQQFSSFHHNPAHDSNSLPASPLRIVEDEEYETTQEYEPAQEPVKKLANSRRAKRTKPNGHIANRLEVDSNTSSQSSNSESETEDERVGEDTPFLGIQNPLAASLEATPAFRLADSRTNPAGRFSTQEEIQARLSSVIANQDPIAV
# [7] = system: Neuregulin-1 EGF-like domain; test: binders of neuregulin-1 EGF-like domain, primary screen, biochemical, small-molecule microarray, 635 nm fluorescence (AID 1081); settings: small-molecule microarray binding, higher = more signal;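 note: binding of the protein to compounds printed on small-molecule microarray slides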
# [8] = FRG1 promoter luciferase signal modulators, primary screen, FRG1 inhibition for FSHD, cell-based, C2C12 myotubes, firefly/Renilla luciferase, luminescence (AID 1084); settings: higher = more signal, called active from +8 up or from −8 down
# [9] = binders of probe aFST on microarray, primary screen, stem cell growth factor project, biochemical, small-molecule microarray, fluorescence 635/667 (AID 1086); settings: higher = more signal;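 note: score merges 667 nm fluorescence with signal-to-noise of each printed compound spot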
# [10] = binders of probe aHhip on microarray, primary screen, stem cell growth factor project, biochemical, small-molecule microarray, fluorescence 635/667 (AID 1087); settings: higher = more signal;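 note: score merges spot fluorescence at 667nm with spot signal to noise ratio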
# [11] = system: PRMT1 (protein arginine N-methyltransferase 1); test: PRMT1 binders on small-molecule microarrays, primary screen, biochemical, small-molecule microarray, 635 nm fluorescence (AID 1088); settings: small-molecule microarray binding, higher = more signal;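 note: binding of Prmt1 protein to compounds spotted on small-molecule microarray slides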
# [12] = yeast growth modulation, basal conditions, primary screen, YJM789 clinical isolate, OD600, 24 h (AID 1089);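 note: growth of clinical yeast isolate S. cerevisiae YJM 789 seeded 1000 cells per well; test concentration not given here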; settings: S. cerevisiae YJM789 growth, higher = more signal, called active from +8 up or from −8 down
# [13] = fission yeast growth modulation, primary screen, strain 972, OD600, 24 h, no modulator (AID 1090);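 note: basal condition with compound alone and no growth modifier present; test concentration not given here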; settings: S. pombe 972 growth, higher = more signal, called active from +8 up or from −8 down
# [14] = S. cerevisiae growth modulation with rapamycin, primary screen, strain BY4716, OD600, 96 h (AID 1091); settings: higher = more signal, called active from +8 up or from −8 down; note: test concentration not given here
# [15] = molecular target: Torsin-1A-interacting protein 2 (Homo sapiens) (UniProt Q8NFQ8); test: LULL1 binders on small-molecule microarray, primary screen, cell lysate, human LULL1 lysate, 635/667 nm fluorescence (AID 1092); settings: hLULL1 lysate binding, 635 nm fluorescence, higher = more signal;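 note: probe is lysate of COS7 cells overexpressing human LULL1; score merges per-feature 667 nm fluorescence with signal-to-noise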
# Chain of Torsin-1A-interacting protein 2 (Homo sapiens) (Q8NFQ8 whole entry, looked up): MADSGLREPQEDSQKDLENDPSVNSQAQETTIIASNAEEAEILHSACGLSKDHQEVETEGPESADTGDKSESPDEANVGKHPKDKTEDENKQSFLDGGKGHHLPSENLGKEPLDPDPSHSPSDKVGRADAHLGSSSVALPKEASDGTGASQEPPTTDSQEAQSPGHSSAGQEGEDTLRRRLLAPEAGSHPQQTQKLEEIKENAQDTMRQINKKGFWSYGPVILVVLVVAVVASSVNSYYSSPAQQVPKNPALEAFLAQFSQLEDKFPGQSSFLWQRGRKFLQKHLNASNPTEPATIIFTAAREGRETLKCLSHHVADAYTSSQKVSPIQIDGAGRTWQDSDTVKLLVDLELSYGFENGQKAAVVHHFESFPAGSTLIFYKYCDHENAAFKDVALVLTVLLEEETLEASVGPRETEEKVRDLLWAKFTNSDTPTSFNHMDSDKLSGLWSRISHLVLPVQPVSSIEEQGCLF
# [16] = E. coli growth modulation, two-sided OD650, primary screen, E. coli filamentation project, strain DRC41, 24 h (AID 1093); settings: OD650, 24 h, higher = more signal, called active from +8 up or from −8 down;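 note: MC1000 strain lacking acrAB efflux and sulA so SOS filamentation is blocked; test concentration not given here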
# [17] = small-molecule microarray binders of probe aLefty2, primary screen, biochemical, biotinylated probe, 635/667 nm fluorescence (AID 1094); settings: higher = more signal;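 note: score merges spot fluorescence near 667 nm with spot signal-to-noise ratio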
# [18] = system: Noggin (protein binding on small-molecule microarray); test: Noggin binders on small-molecule microarray, primary screen, biochemical, 635/667 nm fluorescence (AID 1095); settings: 635 nm fluorescence, higher = more signal;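 note: score merges 667 nm feature fluorescence with signal to noise over triplicate slides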
# [19] = molecular target: Neurogenic locus notch homolog protein 3 (Homo sapiens) (UniProt Q9UM47); test: NOTCH3 binders on small-molecule microarray, primary screen, biochemical, 635/667 nm fluorescence (AID 1096); settings: NOTCH3 binding, 635 nm fluorescence, higher = more signal
# [20] = small-molecule microarray binders of probe aEGFR, primary screen, biochemical, biotinylated probe, 635/667 nm fluorescence (AID 1097); settings: higher = more signal;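 note: probe is a biotinylated anti-EGFR antibody binding compounds printed on slides; score combines fluorescence near 667 nm and signal to noise of each spot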
SMILES,composite z-score [1],composite z-score [2],composite z-score [3],composite z-score [4],composite z-score [5],composite z-score [6],composite z-score [7],z-score [8],composite z-score [9],composite z-score [10],composite z-score [11],z-score [12],z-score [13],z-score [14],composite z-score [15],z-score [16],composite z-score [17],composite z-score [18],composite z-score [19],composite z-score [20]
CCCC[C@@H]1C[C@H]1[C@@H](NC(=O)c1cccnc1)c1ccc(-c2ccccc2)cc1,0.684,-0.242,-0.124,-0.522,-1.71,-0.401,-0.655,-0.781 (inactive),-1.23,-0.0074,-0.537,-1.27 (inactive),-15.7 (active),-2.6 (inactive),-0.795,-0.919 (inactive),0.009,1.01,-0.476,-0.345
C=CCOC(=O)[C@@H]1[C@H]2C(=O)O[C@H](c3ccccc3)[C@H](c3ccccc3)N2[C@H](c2ccc(OCCOC(=O)[C@H]3C[C@H]4C(=O)N[C@@H](CCCC[N+](C)(C)C)C(=O)N4[C@H]3c3ccc(O)cc3)cc2)[C@@]12C(=O)Nc1ccc(I)cc12,-0.42,1.1,-0.0569,0.528,1.18,1.31,1.37,0.369 (inactive),0.208,-0.138,1.53,1.86 (inactive),1.49 (inactive),4.28 (inactive),2.64,-0.0021 (inactive),-0.126,1.94,1.05,-0.027
O=C1c2ccccc2[C@](Cc2ccccc2I)(C(=O)NCc2ccccc2)[C@H](c2ccc(CO)cc2)N1C1CCCCC1,-0.126,0.106,-0.0291,0.753,1.13,1.76,1.27,-1.6 (inactive),0.671,0.189,1.27,-0.0116 (inactive),-1.32 (inactive),-0.0677 (inactive),1.78,-0.403 (inactive),0.117,1.32,0.918,0.494
COCCCNC(=O)[C@]1(CCC(=O)OC(C)(C)C)N=C(c2ccc(OCCCO)cc2)O[C@@H]1c1ccccc1,1.19,0.389,0.0629,0.578,0.819,1.96,1.28,0.977 (inactive),0.888,0.591,1.22,0.12 (inactive),1.06 (inactive),-0.302 (inactive),3.65,0.447 (inactive),0.629,-0.275,0.226,0.475
CCOC(=O)C[C@H]1[C@H](OC(=O)c2ccc(C(=O)c3ccccc3)cc2)[C@@H](NC(=O)c2ccc3ccccc3c2)c2cc(OCCCO)ccc2N1C(=O)c1ccccc1,-0.476,0.443,-0.0943,0.757,1.48,1.01,1.07,0.0732 (inactive),0.355,-0.0672,1.56,-0.79 (inactive),-0.681 (inactive),-0.278 (inactive),2.54,-0.551 (inactive),0.0773,0.354,1.09,0.116
O=C1O[C@@H](c2ccccc2)[C@@H](c2ccccc2)N2[C@@H](c3ccc(O)cc3)[C@]3(C(=O)Nc4ccc(C#CC5=CCCCC5)cc43)[C@@H](C(=O)N3CCN(c4ncccn4)CC3)[C@H]12,-0.397,0.892,-0.0287,0.323,0.846,0.901,1.2,0.795 (inactive),0.207,0.0116,1.55,0.922 (inactive),0.487 (inactive),0.566 (inactive),3.12,1.62 (inactive),0.517,1.86,1.15,-0.115
C=CCOC(=O)[C@H]1[C@@H]2C(=O)O[C@@H](c3ccccc3)[C@@H](c3ccccc3)N2[C@@H](c2ccc(OCCOC(=O)[C@H]3C[C@H]4C(=O)N[C@@H](Cc5ccccc5)C(=O)N4[C@H]3c3cccc(OCCO)c3)cc2)[C@]12C(=O)Nc1ccc(I)cc12,-0.36,0.876,0.0422,0.66,0.118,1.35,1.21,0.633 (inactive),0.0086,0.122,1.54,0.731 (inactive),1 (inactive),4 (inactive),2.36,-0.0451 (inactive),-0.185,1.91,1.09,-0.067
C[C@H]1ON(c2ccc(C(=O)OC(C)(C)C)cc2)[C@@H](c2ccc(O)cc2)[C@@H]1C(=O)N1C(=O)OC[C@@H]1c1ccccc1,-0.565,-0.156,-0.117,0.686,1.42,0.464,1.15,-0.308 (inactive),0.184,-0.0022,1.51,0.657 (inactive),-1.95 (inactive),31.6 (active),1.69,-0.661 (inactive),-0.33,0.819,1.05,-0.0315
C=CCNC(=O)[C@@H]1[C@H]2C(=O)O[C@H](c3ccccc3)[C@H](c3ccccc3)N2[C@H](c2ccc(OCCO)cc2)[C@@]12C(=O)N(C(=O)OCCOC)c1ccc(C#CC3=CCCCC3)cc12,0.0698,0.937,0.0524,0.59,1.35,1.33,1.17,0.223 (inactive),0.622,0.21,1.55,1.27 (inactive),1.14 (inactive),3.61 (inactive),2.83,-0.741 (inactive),-0.0373,0.978,1.14,0.0209
COCCOC(=O)N1C(=O)[C@@]2(c3cc(C#CCC(C(=O)OC)C(=O)OC)ccc31)[C@H](c1ccc(OCCO)cc1)N1[C@H](c3ccccc3)[C@H](c3ccccc3)OC(=O)[C@H]1[C@@H]2C(=O)N1CCN(c2ncccn2)CC1,-0.372,1.32,-0.0431,0.905,1.25,1.64,1.14,0.977 (inactive),0.789,0.142,1.45,1.07 (inactive),0.934 (inactive),6.44 (inactive),3.17,1.75 (inactive),0.0112,1.17,1.07,0.0397
C=CCC(OC(C)=O)[C@@H]1[C@@H](N(Cc2cc3ccccc3o2)C(=O)Cc2ccc(F)cc2)c2cc(OCCCO)ccc2N1C(=O)c1ccc2ccccc2n1 (stereo not given in full),-0.0583,0.337,-0.0695,0.0991,-0.0518,-0.137,-0.275,-0.591 (inactive),0.0407,0.0881,-0.22,-0.271 (inactive),-0.448 (inactive),-0.258 (inactive),-0.136,-0.494 (inactive),0.055,-0.145,-0.814,-0.0573
COc1ccccc1CN1C(=O)c2ccccc2[C@](Cc2ccccc2I)(C(=O)NC(C)C)[C@@H]1c1ccc(CO)cc1,-0.515,0.49,-0.0296,0.732,1.43,1.7,1.15,-2.79 (inactive),0.614,0.0373,1.53,0.188 (inactive),0.0889 (inactive),0.152 (inactive),2.05,-1.01 (inactive),-0.158,1.22,1.06,0.0583
CC(C)(C)OC(=O)CC[C@]1(C(=O)N2CCOCC2)N=C(c2ccc(OCCCO)cc2)O[C@H]1c1ccccc1,-0.209,0.177,-0.0601,0.724,0.819,0.526,0.548,-2.64 (inactive),0.534,0.0695,0.587,0.0164 (inactive),-0.988 (inactive),-0.439 (inactive),2.52,0.961 (inactive),0.0038,1.26,0.348,-0.0656
O=C(CS)NCCCCCCNC(=O)[C@H]1C[C@H]2C(=O)N[C@@H](Cc3ccccc3)C(=O)N2[C@H]1c1cccc(OCCO)c1,-0.165,0.605,0.0465,1.16,1.56,1.36,1.41,0.328 (inactive),0.928,-0.145,1.54,0.646 (inactive),0.311 (inactive),1.15 (inactive),2.81,-0.23 (inactive),0.118,1.6,1.02,0.14
C=CC[C@@H](OC(=O)Nc1ccc(OC)cc1)c1ccc(OCCO)cc1,0.767,-1.54,-0.131,-0.805,-2.39,-0.682,0.0481,5.78 (inactive),-1.25,0.0722,-0.424,-0.348 (inactive),-3.59 (inactive),0.126 (inactive),-0.0818,0.743 (inactive),-0.0304,-0.929,-0.801,-0.338
CO[C@H]1O[C@H](CO)[C@@H](OC(=O)c2ccc(Br)cc2)[C@@H]2OC(=O)[C@@H](Cc3ccc4ccccc4c3)C/C=C/C[C@H](Cc3ccc4ccccc4c3)C(=O)O[C@@H]12,-0.248,-0.08,0.0289,0.622,0.714,1.74,1.2,-1.14 (inactive),0.349,1.2,1.45,-2.76 (inactive),-2.35 (inactive),-0.842 (inactive),2.82,0.0001 (inactive),-0.0375,0.0104,0.478,-0.112
COC(=O)[C@@]1(Cc2ccc(OC)cc2)[C@H]2c3cc(C(=O)N4CCCC4)n(CCc4cc5ccccc5[nH]4)c3C[C@H]2CN1C(=O)c1ccccc1,0.649,0.115,0.194,0.614,1.36,1.9,1.1,0.562 (inactive),1.71,0.363,0.907,0.596 (inactive),2.61 (inactive),1.72 (inactive),3.43,-0.12 (inactive),0.507,0.364,1.05,0.0464
[N-]=[N+]=NCc1ccccc1C[C@@]1(C(=O)NCCN2CCOCC2)N=C(c2ccc(OCCCO)cc2)O[C@@H]1c1ccccc1N=[N+]=[N-],0.646,1.99,0.075,0.879,0.777,0.684,1.16,-1.89 (inactive),0.75,-0.0296,1.37,-1.22 (inactive),-0.269 (inactive),1.29 (inactive),3.12,-0.704 (inactive),0.09,0.622,0.842,-0.0738
CC(C)(C)OC(=O)CC[C@@]1(C(=O)O)N=C(c2ccc(OCCCO)cc2)O[C@@H]1c1ccccc1CN=[N+]=[N-],0.761,0.348,0.0732,0.246,0.717,1.03,1.19,5.39 (inactive),0.971,0.259,1.29,0.947 (inactive),0.642 (inactive),0.0515 (inactive),2.84,0.882 (inactive),0.36,-0.195,0.44,0.272
